# Assay outcomes from PubChem BioAssay.
# A selection: hits, their analogues and other compounds. The true share with any hit is near 2.2%.
# Mito fusion yeast: inhibitors of mitochondrial division or activators of mitochondrial fusion | S. cerevisiae fusion-defective mutant growth rescue, CellTiterGlo 48 h | Potency, µM (series often up to 46.1 µM), for the others: at the highest dose growth rescue (activation), actives largely listed as activators | actives 0.23% (n = 320,000) | AID 485298; further: % of control where 0% means no effect; nearly all actives have a fitted effect of over 45% in size
#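 S. cerevisiae fusion-defective temperature-sensitive mutants (e.g. fzo1-1, mgm1-5) grown 48 h at 37C in YPEG (ethanol/glycerol non-fermentable) medium with 23 nl compound per well; growth rescue read as CellTiterGlo luminescence.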
# FUS suppressor: FUS proteinopathy suppression in yeast. S. cerevisiae FUS-expressing, growth rescue, OD600, 24 h. Potency, µM (series often up to 76.6 µM), hits mostly activators. actives 0.24% (n = 390,000). AID 1347120;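 further: plate controls were DMSO vehicle for no effect and reference control for full effect; nearly all actives have a fitted effect of over 55% in size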
#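 Galactose (2%) drives FUS expression in yeast precultured in raffinose; seeding density OD 0.005. Test compounds incubated 24hr at 30C and 99% humidity before absorbance at 600 nm was measured.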
# Abeta yeast res: compounds reversing amyloid beta toxicity in yeast | yeast expressing A-beta42, growth rescue, OD600, 48 h; response scale: 0% DMSO, 100% iron-clioquinol control | Potency, µM (doses to about 46.1 µM), most hits filed as activators | actives 0.063% (n = 410,000); further: nearly all actives have a fitted effect of over 55% in size
#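 Yeast A-beta toxicity model in growth medium with pinned compounds, 48 h at 30 C; growth read as absorbance at 600 nm. Normalized to FeCl3/clioquinol equimolar mix (positive) and DMSO (negative).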
# TDP-43 yeast inh: inhibitors of TDP-43 toxicity in yeast; TDP-43 expressing yeast growth rescue, BacTiter-Glo, 24 h; Potency, µM (doses to about 46.1 µM), without a hit: top-dose growth rescue (activation), usual class: activators; actives 1.8% (n = 410,000); further: % of control where 0% means no effect; nearly all actives have a fitted effect of over 50% in size
#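 In this qHTS, compounds that restore growth of yeast expressing TDP-43 appear as activators. Cells (OD600=0.02, galactose medium, raffinose-pregrown) are incubated with compound 24 hr at 30 deg C and growth is quantified by BacTiter-Glo.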
# aSyn yeast inh: inhibitors of alpha-synuclein toxicity in yeast | Potency, µM (highest dose often 46.1 µM), for inactives: at the top dose growth rescue (activation), usual class: activators | actives 0.14% (n = 370,000) | AID 652106 | Yeast expressing alpha-synuclein, growth rescue, BacTiter-Glo, 24 h; further: % of control where 0% means no effect; nearly all actives have a fitted effect of over 65% in size
#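 Galactose-induced alpha-syn yeast (OD600=0.02, raffinose-pregrown) + pinned cpd, 24 hr, 30 deg C; growth by BacTiter-Glo luminescence. Growth restoration scores as activation.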
# An asterisk follows results filed as active; i = inactive; ? = inconclusive; nt = no result given; [ ] = dose if it differs, or a comment. The call rests on the fitted dose curve; in most records, active means well fitted curve in the direction sought with a large enough effect; inconclusive means small, poorly fitted or top-dose-only effect, or another doubt; inactive means no such curve, though single readings can be large; an effect the other way counts as inactive or inconclusive. Potency means the concentration at half of the fitted maximal effect.
SMILES,Mito fusion yeast,FUS suppressor,Abeta yeast res,TDP-43 yeast inh,aSyn yeast inh
O=C(CSCc1ccc(Cl)cc1)N1CCOCC1,1.0%,i,i,5.8%,0.6%
O=C1c2ccccc2C(=O)N1C/C=C/CN1C(=O)c2ccccc2C1=O,-2.1%,nt,nt,nt,nt
CC1(C(=O)NS(=O)(=O)Cc2cccc(Cl)c2)CCN1C(=O)c1ccc(C2CCCCC2)cc1 (configuration not stated),nt,i,i,23.1%,-8.5%
Cc1ccc(Cc2c(-c3ccc(Cl)cc3)nc3ccc(Cl)cn23)cc1,nt,i,i,35.5µM*,6.4%
COc1ccc(Cn2ccc3ccc(-c4ccc5ccn(C(=O)c6ccccc6OC)c5c4)cc32)cc1,nt,i,nt,nt,nt
O=C(Nc1cccc2ccccc12)/C(Cl)=C/c1ccccc1,?,i,i,15.8µM*,-9.2%
CC(C)C[C@H]1CN(CCCC[C@H]2CNC(=O)C(=O)N2CCc2ccc(O)cc2)C(=O)C(=O)N1CCc1ccc(O)cc1,nt,i,i,22.4%,-5.6%
Cc1cc(C)cc(OCc2nnc(SCC(=O)c3ccccc3)o2)c1,0.5%,i,i,24.9%,2.6%
CCC(=O)N(Cc1ccccc1)c1ccccc1C(=O)Nc1cc(OC)ccc1OC,nt,i,nt,nt,nt
COc1ccccc1N1CCN(C(=O)c2oc3ccccc3c2N)CC1,nt,i,i,12.6µM*,nt
COc1ccc(C2=CC(c3cc(Br)ccc3F)n3c(nc4ccccc43)N2)cc1 (configuration not stated),nt,i,i,?,nt
COc1cc(/C=C/C(=O)Nc2cccc(S(=O)(=O)NC3=NCCCCC3)c2)ccc1OCC#N,0.0%,?,i,-37.4%,-23.6%
Cc1ccc(Nc2nc(N)c([N+](=O)[O-])c(NCc3ccccc3)n2)cc1,2.8%,i,i,5.4%,-1.8%
O=C(/C=C/c1ccc2c(c1)OCCO2)c1ccccc1,-12.1%,i,i,15.8µM*,-2.7%
CC1(C(=O)Nc2ccccc2)CCN1C(=O)C1(c2ccccc2)CC1 (configuration not stated),nt,i,i,25.5%,-2.9%
COc1ccc(N(CC(=O)Nc2cccc(N(C)S(C)(=O)=O)c2)S(=O)(=O)c2ccc(C)cc2)cc1,-1.7%,28.2µM*,i,7.0%,9.4%
COc1cc(/C=C/C(=O)OCC(=O)NCCC2=CCCCC2)cc(OC)c1OC,nt,i,i,35.5µM*,14.4%
COc1cc(C(=O)ONC(=O)c2ccc(OC(F)F)cc2)cc(OC)c1OC,3.2%,i,?,8.91µM*,-48.0%
CC(C)Cc1ccc(-c2cc(=O)[nH][nH]2)cc1,-6.7%,i,i,20µM*,5.8%
COc1ccc(CC(=O)N2CCc3cc(OC)c(OC)cc3C2)cc1,-0.7%,i,i,8.2%,2.0%
COc1cc(CN(C(=O)c2ccccc2)c2ccccn2)cc(OC)c1OC,nt,i,i,11.0%,nt
CN(CC1COc2ccccc2O1)C(=S)Nc1ccccc1 (configuration not stated),nt,i,?,12.6µM*,13.9%
O=C(Nc1nccs1)c1ccc(COc2c(F)c(F)cc(F)c2F)o1,-2.1%,i,i,25.1%,-9.9%
Nc1nc(Nc2ccccc2F)sc1C(=O)c1ccccc1,-15.0%,i,?,22.4µM*,-16.6%
CCOc1ccc2ncc(S(=O)(=O)c3ccccc3)c(N3CCN(c4ccccc4)CC3)c2c1,nt,i,i,19.2%,-3.9%
Cc1ccccc1OCCC(=O)Nc1ccc(F)c(Cl)c1,21.1%,i,i,14.1µM*,-4.7%
Cc1ccc(Cn2c(-c3ccccc3)nc3ccccc32)cc1,nt,i,i,25.1µM*,nt
